Screening results (PubChem)
CBX7 inh: inhibitors of human CBX7 binding to H3K27me3 peptide; normalised signal (fraction of DMSO) (test concentration not listed); AlphaScreen His6-CBX7 / biotin-H3K27me3 peptide binding; stronger effect = lower value; actives 1.1% (n = 66,000); O95931; in the data active means normalised signal below about 0.5
Target sequence (O95931 whole entry, looked up): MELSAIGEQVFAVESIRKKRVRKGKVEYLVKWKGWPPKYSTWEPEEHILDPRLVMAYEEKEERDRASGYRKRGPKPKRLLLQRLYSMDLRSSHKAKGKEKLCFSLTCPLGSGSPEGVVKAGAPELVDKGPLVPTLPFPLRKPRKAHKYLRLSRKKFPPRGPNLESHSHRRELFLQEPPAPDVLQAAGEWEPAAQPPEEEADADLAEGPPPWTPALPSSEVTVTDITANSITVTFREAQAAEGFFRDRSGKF
Numbers without * were called inactive; ! = a repeat was not active. Shown is part of a subset that was picked to be rich in hits.

SMILES	CBX7 inh
O=C(Nc1c(F)cc(F)cc1Br)C1CCN(c2nc3ccccc3[nH]2)CC1	0.81
COc1ccc(-n2c(-c3ccc(Cl)cc3)cc3c2CC(C)(C)CC3=O)cc1	0.88
CCCOc1ccc(N2C(=O)CC(NCCCN3CCN(Cc4ccccc4)CC3)C2=O)cc1 (configuration not stated)	0.93
Cc1ccc(CN2C(=O)c3ccccc3Sc3ccc(C(=O)NCCC(C)C)cc32)cc1	0.94
C=CCc1cc(C)ccc1OCC(O)CN1CCN(c2ccccc2)CC1 (configuration not stated)	0.38*
CCn1c(SCC(=O)Nc2cc(OC)ccc2OC)nnc1-c1c[nH]c2ccccc12	1.1
COc1ccc(-c2nc3ccccn3c2Nc2ccc3c(c2)OCCO3)cc1	0.71
COc1ccccc1-c1c(C)nn2c(N3CCN(c4ccccn4)CC3)cc(C)nc12	0.97
Cc1ccccc1CN1C(=O)CSc2ccc(C(=O)NCCCN3CCOCC3)cc21	1.1
CCN(CCCNC(=O)CN1C(=O)COc2ccc(C(C)(C)C)cc21)c1cccc(C)c1	0.27*
CCN(CC)CCN1C(=O)Cn2c3c(c4cccc1c42)CCC3	1.1
CC(C)(C)n1cnc2cc(NCc3cccc4ccccc34)ccc21	0.6
COc1cc(Nc2nc(-c3ccc(Cl)cc3)cs2)c(OC)cc1Cl	1
CCCCNC(=O)c1cc(Nc2ccc(C)cc2C)nc2ccccc12	1.1
Cc1cccc(CCNC(=O)CCNS(=O)(=O)c2ccc3c(c2)CCC(=O)N3)c1	1.2
Cc1cccc(C)c1Nc1c(-c2ccsc2)nc2ccccn12	0.91
COC(=O)CNc1c(-c2c[nH]c3ccccc23)nc2ccc(Br)cn12	0.8
Cc1c(C)n(CC(O)CNc2ccccc2)c2ccccc12 (configuration not stated)	0.25*
COc1ccc(N(CC(=O)Nc2ccc(C(C)C)cc2)S(=O)(=O)c2c(C)n[nH]c2C)cc1	0.94
COCCN(CCOC)S(=O)(=O)c1ccc(C(=O)Nc2nnc(COC)o2)cc1	0.58
Cc1nnc(NC(=O)c2ccc(S(=O)(=O)N(C)Cc3ccccc3)cc2)o1	0.0081*
CCC(=O)Nc1nc(C)c(-c2csc(Nc3ccccc3OC)n2)s1	0.83
O=C(Nc1cccc(Cl)c1)c1cccc(NC(=O)c2cccs2)c1	0.92
O=C(NC(c1ccccc1)c1ccccc1)C1CCCN1S(=O)(=O)c1cccc2cccnc12 (configuration not stated)	0.93
Cc1ccc(Cl)c(OCC(O)Cn2cnc3cc(C)c(C)cc32)c1 (configuration not stated)	0.72
SMILES	CBX7 inh
CC(C)(C)c1ccc2c(c1)N(CC(=O)NCc1ccc3c(c1)OCO3)C(=O)CO2	1.1
CCOC(=O)c1nnn(-c2nonc2N)c1CN1CCN(c2ccc(F)cc2)CC1	1
Cc1ccc(Nc2nnc(-c3ccc(C)c(S(=O)(=O)N(C)C)c3)c3ccccc23)cc1	0.92
COC(=O)c1c[nH]n2c(NC3CCCC3)c(-c3cccc(C)c3)nc12	0.67
Cc1ccc(Nc2nc(-c3c(C)nc4sccn34)cs2)c(C)c1	0.42*!
CCc1nnc(NC(=O)c2ccc(S(=O)(=O)N(CC)CC)cc2)o1	0.1*
COc1ccccc1C(CCNCc1ccc(OC(C)C)cc1)c1ccc2c(c1)OCO2 (configuration not stated)	0.17*
CCOC(=O)c1cc(-c2ccccc2)n(CCC(=O)Nc2ccc(C(C)C)cc2)c1C	0.92
CNS(=O)(=O)c1cc(-c2nnc(Nc3ccc(C)cc3C)c3ccccc23)ccc1C	0.67
O=C(c1ccc2nc(N3CCOCC3)sc2c1)N1CCCCC1	1
CCOc1ccccc1C1CC(=O)C2=C(C1)Nc1ccccc1NC2c1ccc(OC)cc1 (configuration not stated)	0.99
Cc1nc2ccc(S(=O)(=O)NC(C(=O)Nc3ccccn3)C(C)C)cc2s1 (configuration not stated)	1.1
Cc1ccccc1CSc1nnc(Cc2cc(=O)[nH]c(=O)[nH]2)n1-c1ccc(Cl)cc1	0.86
CCCCN(C)S(=O)(=O)c1ccc(C(=O)Nc2ccccc2-c2nc3ccccc3o2)cc1	1
CCCC1CCC(c2ccc(-c3noc(-c4ccc(O)c(F)c4)n3)cc2)CC1 (configuration not stated)	0.49*
Cc1nnc(NC(=O)c2ccc(S(=O)(=O)N3CCCCC3)cc2)o1	0.021*
Cc1ccc(C(NC(=O)C(C)C)c2cc(Cl)c3cccnc3c2O)cc1 (configuration not stated)	0.63
N#Cc1nc(COc2ccc(Br)cc2)oc1N1CCN(Cc2ccccc2)CC1	0.65
CCN1CCn2c3c(c4cc(Cl)ccc42)CCCC31 (configuration not stated)	0.98
COc1cccc(Nc2nc(-c3ccc(Cl)c(Cl)c3)cs2)c1	0.44*
COc1ccc(OCc2nc(C#N)c(N3CCN(c4ccc(OC)cc4)CC3)o2)cc1	0.69
Cc1c(C(=O)Nc2c(C(=O)c3ccc(Cl)cc3)oc3ccccc23)oc2ccccc12	1.4
Cc1ccc(C)c(-n2c(Cc3cc(=O)[nH]c(=O)[nH]3)nnc2SCC(=O)Nc2ccccc2C)c1	1.2
COc1ccccc1N1CCN(C(=O)CC(C)CC2=NS(=O)(=O)c3ccccc3N2)CC1 (configuration not stated)	1.1
CCn1cnc2cc(NCc3ccc(Cl)cc3Cl)ccc21	0.85
CCCC1CCC(c2nc(-c3ccc(OC(F)F)cc3)no2)CC1 (configuration not stated)	1.2
